Experimental data as given in PubChem BioAssay AID434989 (The Scripps Research Institute Molecular Screening Center, 2010).
The campaign covered roughly 330,000 compounds. About 1,400 (0.42%) were called active. This is one part of a sample in which actives are shown more often than they occur. A number with no mark means an inactive call.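 How the source made its calls: active means inhibition above its plate's threshold, mean inhibition of all tested compounds on the plate plus 3 SD (cut at about 37% in these data); inactive means the rest.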

Target: Orexin/Hypocretin receptor type 1 (Homo sapiens) (UniProt O43613)
Sequence (O43613 whole entry, looked up): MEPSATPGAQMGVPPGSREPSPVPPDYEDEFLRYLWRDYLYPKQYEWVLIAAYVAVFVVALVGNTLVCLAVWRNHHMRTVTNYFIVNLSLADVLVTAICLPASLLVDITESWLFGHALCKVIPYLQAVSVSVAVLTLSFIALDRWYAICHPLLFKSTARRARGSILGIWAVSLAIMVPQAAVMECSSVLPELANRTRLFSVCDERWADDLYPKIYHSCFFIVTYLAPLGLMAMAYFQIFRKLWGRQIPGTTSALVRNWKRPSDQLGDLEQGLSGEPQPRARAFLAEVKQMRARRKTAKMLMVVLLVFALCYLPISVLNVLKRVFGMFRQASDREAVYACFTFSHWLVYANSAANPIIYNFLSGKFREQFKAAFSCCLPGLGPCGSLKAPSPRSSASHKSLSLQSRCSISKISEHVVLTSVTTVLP
Assay: blockers of orexin-A calcium signaling via HCRTR1 – fluorescence, CHO/OX1R cells, Fluo-8 calcium, primary screen (AID 434989);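 further: 0% = orexin A challenge wells and 100% = SB-334867-A antagonist wells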
Conditions: Fluo-8 calcium fluorescence, at 5 µM, stronger effect = higher value

SMILES | inhibition
Cn1nccc1C(=O)NC1CCCc2c1cnn2-c1ccccc1F (stereo not drawn) | 8.33%
O=C(Nc1ccc(NC(=O)c2ccco2)c(Cl)c1)c1cccc([N+](=O)[O-])c1 | -19.9%
CCNC(=S)N1CCN(S(=O)(=O)c2ccc(Cl)s2)CC1 | -8.33%
COc1ccccc1CNC(=O)c1ccc(Cl)c(S(=O)(=O)N2CCCC2)c1 | -20%
COc1cccc(C(=O)NC(=O)Nc2nc(C)cc(C(F)(F)F)n2)c1 | 43.9% (active)
Cc1ccc(C(=O)OCc2nc(N)nc(Nc3ccccc3C)n2)cc1 | -15.1%
Cc1cccc(NS(=O)(=O)c2ccc(C)c(C(=O)NCc3cccnc3)c2)c1 | -9.11%
CCCC(=O)NC(Nc1ccccc1OC)C(Cl)(Cl)Cl (stereo not drawn) | -0.68%
CC(=O)c1ccc(NC(=S)NC(=O)CC(C)C)cc1 | 3.22%
O=C(Cc1ccc(Cl)cc1)NC(=S)Nc1ccccc1O | 61.6% (active)
CN(C)C(=O)CCc1ccc2c3c([nH]c2c1)[C@]1(CCC2CCCC2)[C@@H](C(=O)N2CCOCC2)C[C@H](CC(=O)NCc2ccco2)C(=O)N1CC3 | -19.7%
CCCCCCCCCCOC(=O)Cn1c(COc2cccc(OC)c2)[n+](C)c2ccccc21 | 41.4% (active)
Cc1cccc(OCC(=O)OCC(=O)Nc2ccc(Cl)cn2)c1 | -10.8%
CCN1/C(=C\c2ccc3ccccc3[n+]2CC)Sc2cc(C)ccc21 | 54.6% (active)
Cc1ccc(S(=O)(=O)NCC(=O)NNC(=O)c2ccc(Br)cc2)cc1C | -11.2%
CC1CCN(c2oc(-c3ccccc3F)nc2C#N)CC1 | -6.67%
CC(C#N)OC(=O)c1cccnc1SCC(=O)Nc1ccc2c(c1)OCO2 (stereo not drawn) | -1.89%
COc1cccc(NC(=O)NCc2ccc(F)cc2)c1 | -1.97%
Cn1nnnc1SCC(=O)Nc1nc2ccccc2s1 | -5.36%
Cc1onc(-c2c(F)cccc2Cl)c1C(=O)OCC(=O)N1C(C)CCCC1C (stereo not drawn) | -24.4%
CCOc1ccc(N2CC(C(=O)NCCN3C(=O)S/C(=C\c4cccnc4)C3=O)CC2=O)cc1 (stereo not drawn) | -17.9%
CCN(CC)S(=O)(=O)c1ccc(N2CCCC2)c(NC(=O)c2ccc([N+](=O)[O-])o2)c1 | 25.1%
O=C1N[C@H](Cc2c[nH]c3ccccc23)COC(=O)[C@H](Cc2ccc(F)cc2)C/C=C\C[C@H]1CC(=O)N(CCO)Cc1ccccc1 | -2.05%
CCN(CC(=O)Nc1ccccc1OC)C(=O)CC1CC2CCC1C2 (stereo not drawn) | -19.5%
Cc1cc(C)nc(NC(=O)Nc2ccccc2C(F)(F)F)n1 | -30.4%
O=C(CCC(=O)OCc1ccc(Cl)cc1)Nc1ccccc1 | -9.06%

SMILES | inhibition
CCN(CC)c1ccc(/C=N/NC(=O)CNC(=O)c2cccnc2)cc1 | -5.59%
COc1cc(NC(=O)COC(=O)c2ccc([N+](=O)[O-])s2)cc(OC)c1OC | -20.3%
CCN(CC)C(=O)[C@H]1CC(CC(=O)NCc2ccco2)C(=O)N2CCc3c([nH]c4ccccc34)[C@]12C (stereo partly drawn) | -11.1%
Cc1noc(C)c1NC(=O)Nc1cccc2c1O[C@H](CN(C)S(=O)(=O)c1c(C)noc1C)[C@@H](C)CN([C@H](C)CO)C2=O | -19.7%
O=C(O)c1ccc2c3c(cccc13)C(=O)N(OS(=O)(=O)c1ccccc1)C2=O | -7.84%
CC1CCCCC1NC(=O)Cn1c(=O)cnc2ccccc21 (stereo not drawn) | -6.73%
COc1ccc(NC(=O)/C(Cl)=C(/Cl)S(=O)Cc2ccc(C)cc2)cn1 (stereo not drawn) | 47.5% (active)
Cc1c(NC(=O)C(C)OC(=O)c2ccccc2O)c(=O)n(-c2ccccc2)n1C (stereo not drawn) | -6.55%
CC(=O)NC(Cc1c[nH]c2ccccc12)C(=O)O (stereo not drawn) | -1.34%
COc1ccc(C)cc1S(=O)(=O)N1CCN(S(=O)(=O)c2cc(C(=O)O)ccc2C)CC1 | -8.92%
O=C(N/N=C/c1sc(N2CCCCC2)nc1-c1cccs1)c1cccnc1 | 44.9% (active)
O=C(N[C@H]1C/C=C\C(c2cccc(F)c2)N(Cc2ccccc2)C(=O)C1)OCC1c2ccccc2-c2ccccc21 (stereo partly drawn) | 4.42%
Cc1ccc(CNC(=O)Cn2cnc3c(NCc4ccccc4)ncnc32)o1 | 10.5%
CCOC(=O)Cn1c(-c2cccnc2Cl)nc2ccccc21 | -7.78%
CCOC(=O)/C=c1\s/c(=C\c2ccc(C#N)cc2)c(=O)n1CC(=O)Nc1cccc(C)c1C | 1.96%
CC(C)(C)OC(=O)C[C@@H]1C/C=C\C[C@@H](CC(=O)N(CCO)Cc2ccccc2)C(=O)N[C@H](Cc2ccccc2)COC1=O | -33.6%
COc1ccc(/C=C/C(=O)OCC(=O)NC2CCCCCC2)cc1OC | -27.2%
Cc1cc2nc3c(=O)n(Cc4ccccc4)c(=O)[nH]c3nc2cc1N | 54.6% (active)
COc1cc(SC#N)ccc1N=Cc1c(C)[nH]n(-c2ccc(C)cc2)c1=O | 67.5% (active)
CCOc1ccccc1Nc1ccc2nonc2c1[N+](=O)[O-] | -9.48%
O=[N+]([O-])/C=C/c1ccc2c(ccn2Cc2ccccc2)c1 | 53.8% (active)
CC(=O)Nc1ccc(S(=O)(=O)NCC(=O)OCC(=O)c2ccc[nH]2)cc1 | -2.13%
CCCCNC(=O)C(C)N(CCN(C)C)C(=O)CCCN1C(=O)NC(c2ccc(Cl)cc2)C(C(=O)OCc2ccccc2)=C1C (stereo not drawn) | -28.8%
Cc1cc(-c2ccc(C)c(S(=O)(=O)Nc3ccc(S(N)(=O)=O)cc3)c2)on1 | 15.6%
CC[C@@H](C)[C@@H]1CN([C@@H](C)CN2CCC[C@H]2CN2C(N)=NC[C@H]2C(C)C)C(=N)N1CCc1ccc(Cl)c(Cl)c1 | -14.1%
CC(=O)Nc1ccc(/C=N/NC(=O)c2cccs2)cc1 | 18.2%

SMILES | inhibition
Fc1ccccc1-c1cc2cc3c(cc2cn1)OCO3 | 38.1%
CCCCCCCCCCOC(=O)Cn1c(COc2ccc(C)cc2)[n+](C)c2ccccc21 | 51.1% (active)
Cc1cc(-c2ccc(C)c(S(=O)(=O)NCCCN(Cc3ccccc3)C(C)C)c2)on1 | -45.5%
COc1cc(OC)c(C(=O)NNC(=O)c2ccccc2-n2cccc2)cc1OC | -4.23%
Cc1ccc(C)c(N2CCN(C(=O)CCc3nc(-c4cccc(C(F)(F)F)c4)no3)CC2)c1 | -15.5%
CCCc1nc2c(c(=O)c3ccccc3n2C)c(=O)n1C1CCCCCC1 | 41.5% (active)
CC(=O)c1ccc(-c2ccc(Cn3c(C)nc4cc(N)c(C)nc43)cc2)cc1 | -25.1%
Cc1ccc(S(=O)(=O)N2CCN(c3ncnc4ccccc34)CC2)cc1 | 38.9%
CC1=C/C(=N\OS(=O)(=O)c2ccccc2)C=CC1=O | 50.8% (active)
C=CCC1(CC=C)CCCN1C(=O)c1cc(COc2ccc(-n3cncn3)cc2)on1 | 34.5% (active)
Cn1c(N)c(C(=O)COC(=O)c2cnc(Cl)c(Cl)c2)c(=O)n(C)c1=O | -7.14%
CN(C)C(=O)CCc1ccc2c3c([nH]c2c1)[C@]1(CCc2ccccc2)[C@@H](C(=O)N2CCCCC2)C[C@H](CC(=O)NCCC2=CCCCC2)C(=O)N1CC3 | -7.84%
CCC(=O)c1ccc(OCC(=O)Nc2ccc3nc(C)sc3c2)cc1 | -9.93%
O=c1c2ccccc2nc2n1C(CSCc1ccccc1)CS2 (stereo not drawn) | -3.31%
CCCCNS(=O)(=O)CCNCc1ccccc1OC | -14.5%
O=C1NC(Cc2ccc(O)cc2)c2nc3ccc(Cl)cc3c(=O)n2-c2ccccc21 (stereo not drawn) | -10%
Cc1noc(C)c1NC(=O)Nc1ccc2c(c1)C(=O)N([C@H](C)CO)C[C@H](C)[C@@H](CN(C)C(=O)Nc1ccccc1)O2 | -4.54%
O=C(COC(=O)CN1C(=O)C2CCCCC2C1=O)Nc1ccc(F)c(F)c1F (stereo not drawn) | -8.95%
COc1ccccc1N(CCOc1ccccc1)S(=O)(=O)c1ccccc1 | -0.89%
Cc1ccc(NC(=O)COc2ccc(-n3ccnc3)cc2)cc1Cl | 49.1% (active)
O=C(/C=C/c1ccc(Cl)c([N+](=O)[O-])c1)c1ccc(O)cc1 | -19.1%
O=C1C=C(c2ccc(Cl)cc2)C(=O)N1Nc1ccccc1 | 53.2% (active)
Oc1ccc2ccccc2c1N=Nc1nccs1 | 61% (active)
Cc1ccc(-n2[nH]c(C)c(/C=N/N3C(=O)c4cccc5cccc(c45)C3=O)c2=O)cc1 | -11.8%
CN(C(=O)COC(=O)Cc1ccccc1[N+](=O)[O-])C1CCS(=O)(=O)C1 (stereo not drawn) | 1.38%
COc1cc(OC)cc(C(=O)NC(C(=O)N2CCC2)C(C)C)c1 (stereo not drawn) | -9.6%
